Assay [1] in a line: Wnt pathway potentiators raising nuclear beta-catenin – imaging, WNT3A-conditioned medium, mouse C2C12, NPC library, primary screen (AID 1117326; in the data active = nuclear beta-catenin stimulation mostly above about 4.2%, no sharp cut-off; inactive = mostly below about 10%). Conditions: stronger effect = higher value.
A short description of assay [2]: stimulators of insulin release from INS-1E, primary screen, cell-based, 5 mM glucose, NPC library (AID 1117329;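 active = compound raises insulin release from rat beta cells at 5 mM glucose, no numeric limit stated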). Conditions: rat INS-1E insulin secretion, at 10 µM, stronger effect = higher value.
Assay [3] in a line: growth inhibition of GSK3B-pretreated HCT116 cells – cell-based, CellTiter-Glo, 0.2 to 20 µM (AID 1117336;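 active = compounds lowering colon cancer cell viability after pretreatment blocking the GSK3B kinase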). Conditions: HCT116 viability after GSK3B inhibitor, at 20 µM, stronger effect = higher value. For orientation: Cellular ATP, detected with luciferase, serves as a proxy for viable cell number.
Assay [4] can be described thus: inhibition of endothelial tube formation, primary screen, imaging, VEGF stimulated, CD31 staining, tube area, NPC library (AID 1117340;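 active = compound that reduces growth-factor-driven endothelial tube area in a mixed cell culture, no cutoff stated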). The following applies: VEGF-stimulated ADSC/ECFC co-culture, at 10 µM, stronger effect = higher value.
A short description of assay [5]: GLP1 release stimulators, primary, NCI-H716, NPC library (AID 1117341;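 active = compound raises GLP1 secretion from the human gut endocrine cells, with no numeric limit stated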). Conditions: NCI-H716 cells, at 10 µM, stronger effect = higher value.
Assay [6] in a line: HCT116 colon cancer cell growth inhibition, primary screen, CellTiter-Glo luminescence, NPC library (AID 1117342;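 active = compounds that lower survival of HCT116 colon cancer cells in the luminescence readout, no numeric limit stated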). The following applies: at 20 µM (top of the series).
Assay [7] in a line: reduced SW480 viability measured with CellTiter-Glo, NPC library, primary (AID 1117343;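 active = compounds that lower viability of the colon cancer cells in the luminescence readout, with no numeric limit stated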). Conditions: CellTiter-Glo luminescence; at 20 µM (top of the series).
A short description of assay [8]: NPC library primary testing for decreased DLD-1 cell viability via CellTiter-Glo (AID 1117346;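 active = compounds that lower survival of DLD-1 colon cancer cells in the luminescence readout, no cutoff given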). The following applies: DLD-1 viability, CellTiter-Glo luminescence; at 20 µM (top of the series).
Assay [9] deals with 6-phosphogluconate dehydrogenase, decarboxylating (Homo sapiens) (UniProt P52209). Briefly: inhibition of human phosphogluconate dehydrogenase – biochemical, recombinant enzyme, NADPH absorbance, primary screen (AID 1159550;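 active = at least 20% inhibition of 6-phosphogluconate dehydrogenase activity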). The following applies: recombinant 6PGD, NADPH absorbance 341 nm; at 10 µM; stronger effect = higher value.
Assay [10] in a line: EMT-state selective cytotoxicity in co-culture – imaging, PC-3E GFP, TEM4-18 mCherry, primary screen (AID 1345086;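 active = compounds killing one labelled cell type while sparing the other, by normalised counts and ratio limits, not self-fluorescent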;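 for all read-outs here: cells exposed to compound for 72 h before imaging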;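 for red/green cell ratio (normalised): normalised mesenchymal count divided by normalised epithelial count so high means epithelial killing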). Conditions: PC-3E GFP / TEM4-18 mCherry co-culture, imaging cell counts, at 1 µM; for red/green cell ratio (normalised): actives lie on both sides, counts scaled to control wells, 1 = unselective.
Assay [11] in a line: viability loss with induced miR-34 in A549 – imaging, A549 dox-inducible miR-34, nuclei and caspase counts, primary screen (AID 1347080;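 active = compounds whose cell count with miR-34 switched on is under 0.7 times the count with it off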). Conditions: A549 miR-34 inducible, Hoechst nuclei count, 48 h.
The nature of assay [12]: MELAS cybrid and Rieske KO viability enhancers – cell-based, MELAS cybrids, Rieske KO mouse fibroblasts, CellTiter-Glo, primary screen (AID 1508586;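 active = mean z-score across replicates of 1.96 or higher in either the MELAS or the Rieske mutant cell line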;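 note: z relative to plate mean and SD of compound and empty wells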). The following applies: low glucose.
Assay [13] concerns the target NAD(+) hydrolase SARM1 (Homo sapiens) (UniProt Q6SZW1). Briefly: blocking NAD cleavage by SARM1 SAM-TIR – cell lysate, NAD-Glo luminescence (AID 1508614;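 active = compound whose remaining NAD level is above about 45 nM, limit read from the data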;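 note: higher remaining NAD means stronger inhibition of SARM1 NADase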). Conditions: SAM-TIR HEK293T lysate NADase, at 1 µM, stronger effect = higher value.
The test system of a further assay is F380Y. Briefly: BK channel mutant inhibitors and activators – cell-based, U2OS BacMam, thallium flux, beta subunits, selectivity assay, profiling panel (AID 1259406).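 Note: initial slope of Thallos dye fluorescence rise after thallium is added; log ratio against the mean of 0.3% DMSO vehicle wells on the same plate.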 Conditions: U2OS BacMam BK variants, at 30 µM.
A further assay concerns F380Y/beta1. Described as above. The following applies: U2OS BacMam BK variants, at 30 µM.
The next assay has as its system F380Y/beta2Delta. The description is as above. Conditions: U2OS BacMam BK variants, at 30 µM.
The test system of a further assay is F380Y/beta4. The description is as above. Conditions: U2OS BacMam BK variants, at 30 µM.
Assay [14] has as its target Calcium-activated potassium channel subunit alpha-1 (Homo sapiens) + Leucine-rich repeat-containing protein 26 (Homo sapiens) (UniProt Q12791+Q2I0M4). Described as above. The following applies: U2OS BacMam BK variants, F380Y/Slo1WT/gamma1, at 30 µM.
A further assay relates to R275C. The description is as above. The following applies: U2OS BacMam BK variants, at 30 µM.
Setting [15] is: measured here: epithelial PC-3E GFP cell survival.
Where [16] appears, read: measured here: mesenchymal TEM4-18 mCherry cell survival.
[17] abbreviates: MELAS cybrid survival, CellTiter-Glo 48 h, stronger effect = higher value.
[18] abbreviates: Rieske KO mouse fibroblast survival, CellTiter-Glo 72 h.

The text below walks through data of PubChem BioAssay.

As a reminder, the inhibition is the drop in the measured response relative to a control, in per cent.

Molecules are shown by their SMILES. Where “and” joins values, the source holds several entries; their conditions need not be identical. Equal entries are not always repeated. Calls of active or inactive are those of the source.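 Rule for the calls, unless noted: active = thallium flux through the channel raised or lowered by more than 3 SD from vehicle-only wells, actives on both sides; inactive = the rest.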

Sequence of NAD(+) hydrolase SARM1 (Homo sapiens) (Q6SZW1 whole entry, looked up): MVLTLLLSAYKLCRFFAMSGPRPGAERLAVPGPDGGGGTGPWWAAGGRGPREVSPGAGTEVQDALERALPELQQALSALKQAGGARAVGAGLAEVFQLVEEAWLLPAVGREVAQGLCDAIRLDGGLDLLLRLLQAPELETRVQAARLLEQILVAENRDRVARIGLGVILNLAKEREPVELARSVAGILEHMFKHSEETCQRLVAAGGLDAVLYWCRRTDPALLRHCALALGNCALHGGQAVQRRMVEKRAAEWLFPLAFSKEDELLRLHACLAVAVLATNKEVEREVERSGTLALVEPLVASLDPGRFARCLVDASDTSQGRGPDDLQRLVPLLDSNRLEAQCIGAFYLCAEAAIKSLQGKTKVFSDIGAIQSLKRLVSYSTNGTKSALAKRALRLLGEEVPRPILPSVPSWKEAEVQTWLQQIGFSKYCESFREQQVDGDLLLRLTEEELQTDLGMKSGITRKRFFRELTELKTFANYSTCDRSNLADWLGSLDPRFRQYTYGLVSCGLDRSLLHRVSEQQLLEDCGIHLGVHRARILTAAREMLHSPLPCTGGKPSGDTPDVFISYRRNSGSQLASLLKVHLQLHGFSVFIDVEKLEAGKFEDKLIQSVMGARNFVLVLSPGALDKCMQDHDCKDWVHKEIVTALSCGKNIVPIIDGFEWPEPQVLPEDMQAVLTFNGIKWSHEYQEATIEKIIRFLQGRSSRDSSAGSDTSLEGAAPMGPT
Sequence of 6-phosphogluconate dehydrogenase, decarboxylating (Homo sapiens) (P52209 whole entry, looked up): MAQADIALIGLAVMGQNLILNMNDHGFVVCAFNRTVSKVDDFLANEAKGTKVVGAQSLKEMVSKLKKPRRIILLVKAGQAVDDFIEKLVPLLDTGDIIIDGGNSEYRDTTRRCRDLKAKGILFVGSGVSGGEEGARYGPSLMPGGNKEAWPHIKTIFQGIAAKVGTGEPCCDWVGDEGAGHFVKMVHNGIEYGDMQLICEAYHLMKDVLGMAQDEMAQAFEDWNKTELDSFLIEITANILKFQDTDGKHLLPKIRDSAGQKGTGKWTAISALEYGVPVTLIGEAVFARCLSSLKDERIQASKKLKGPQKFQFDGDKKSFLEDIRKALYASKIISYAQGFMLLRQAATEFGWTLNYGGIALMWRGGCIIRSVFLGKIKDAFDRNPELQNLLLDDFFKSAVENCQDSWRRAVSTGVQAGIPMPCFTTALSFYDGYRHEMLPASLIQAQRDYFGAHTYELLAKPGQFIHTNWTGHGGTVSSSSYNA
Sequence of Calcium-activated potassium channel subunit alpha-1 (Homo sapiens) + Leucine-rich repeat-containing protein 26 (Homo sapiens) (Q2I0M4 whole entry, looked up, one chain of several): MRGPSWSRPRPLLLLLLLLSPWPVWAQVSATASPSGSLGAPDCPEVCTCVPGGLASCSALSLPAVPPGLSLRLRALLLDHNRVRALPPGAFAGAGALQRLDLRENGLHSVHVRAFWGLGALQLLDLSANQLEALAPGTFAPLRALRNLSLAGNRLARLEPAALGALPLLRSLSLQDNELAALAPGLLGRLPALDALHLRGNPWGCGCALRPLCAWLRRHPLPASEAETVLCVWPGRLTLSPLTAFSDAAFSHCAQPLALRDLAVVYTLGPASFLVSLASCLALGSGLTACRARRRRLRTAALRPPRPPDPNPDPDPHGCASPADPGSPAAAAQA

On to `CS(=O)(=O)OCCCCOS(C)(=O)=O`, for which the nuclear beta-catenin stimulation in [1] (at 10 µM) is 1.2% (inactive); in [1] (stimulation, at 2 µM), 0.6%. Further, the insulin secretion stimulation in [2] was 0.2% (inactive). Besides, the viability decrease in [3] is 3.6% (inactive). Also, the tube area decrease in assay [4] was 32.5% (inactive). Moreover, in [5], the GLP1 secretion stimulation was -1.7% (inactive). In addition, the inhibition of viability in assay [6] is -1.23% (inactive). For the same compound, the viability decrease (inhibition) in assay [7] is 31.8% (inactive); in assay [8], -11% (inactive). Also, in assay [9], the inhibition is 1.77% (inactive). In addition, in [10], the red/green cell ratio (normalised) was 1.02 (inactive). Further, the values for the normalised cell number in assay [10] (setting [15]) and in assay [10] (setting [16]) were 1.16 and 1.19, respectively. For the same compound, the fold change in [11] (stronger effect = lower value, cell number ratio, induced over uninduced) was 0.955 (inactive) and 0.888 (inactive) and 0.86 (inactive); in [11] (measured here: relative caspase fold change +Dox/-Dox) it was 1.41 and 0.655 and 1.42. Also, the cell count in assay [11] (measured here: total cells with miR-34 induction, stronger effect = lower value) is 9740 and 7120 and 8790; in assay [11] (measured here: total cells without miR-34 induction) it was 10200 and 8020. In addition, the z-score was -0.182 (inactive) and -0.283 (inactive) in assay [12] (setting [17]); -0.743 and -0.155 in assay [12] (setting [18]). The remaining NAD in assay [13] is 10 nM (inactive). In addition, the log fold change Tl+ flux with F380Y is -0.0118 (inactive); in the assay on F380Y/beta1, 0.0504 (inactive); in the assay on F380Y/beta2Delta, 0.00156 (inactive); in the assay with F380Y/beta4 it was 0.00072 (inactive); in assay [14], -0.0136 (inactive); with R275C, 0.0198 (inactive).

Regarding `O=C(O)CCCc1ccccc1`, the nuclear beta-catenin stimulation was 0.2% (inactive) in assay [1] (at 10 µM) and 0.9% in assay [1] (stimulation, at 2 µM). Also, the insulin secretion stimulation in [2] was 1.8% (inactive). For the same compound, the viability decrease in assay [3] was -6.2% (inactive). Also, the tube area decrease in [4] is -15% (inactive). Further, the GLP1 secretion stimulation in [5] was -1.1% (inactive). Moreover, the inhibition of viability in assay [6] is 0.1% (inactive). Further, the results for the viability decrease (inhibition) in [7] and in assay [8] were 12.5% (inactive) and -3.9% (inactive), respectively. Moreover, the inhibition in [9] was -10% (inactive). Besides, the red/green cell ratio (normalised) in assay [10] was 1 (inactive). In addition, the normalised cell number in assay [10] (setting [15]) is 1.12; in [10] (setting [16]) it was 1.11. The z-score in assay [12] (setting [17]) is -0.2 (inactive) and -0.108 (inactive); in assay [12] (setting [18]), -0.148 and -0.948. Moreover, in [13], the remaining NAD is 10 nM (inactive). For the same compound, the log fold change Tl+ flux was 0.0311 (inactive) in the assay with F380Y; 0.0211 (inactive) in the assay with F380Y/beta1; -0.00447 (inactive) in the assay on F380Y/beta2Delta; 0.0283 (inactive) in the assay with F380Y/beta4; 0.00509 (inactive) in [14]; -0.048 (inactive) in the assay with R275C.

On to `CCOC(=O)C1=C(C)NC(C)=C(C(=O)OC)C1c1cccc([N+](=O)[O-])c1` (stereo not given), for which the nuclear beta-catenin stimulation is -0.1% (inactive) in [1] (at 10 µM) and 1.2% in [1] (stimulation, at 2 µM). Further, the insulin secretion stimulation in assay [2] is 2.2% (inactive). Further, in assay [3], the viability decrease is 58.2% (active). Besides, in assay [4], the tube area decrease was 23.7% (inactive). Also, the GLP1 secretion stimulation in [5] was -0.6% (inactive). Also, the inhibition of viability in [6] is 75.7% (active). Moreover, the viability decrease (inhibition) in assay [7] is 52.4% (active); in [8], 40.9% (inactive). Moreover, the inhibition in assay [9] is 2.14% (inactive). Besides, the red/green cell ratio (normalised) in [10] is 1.19 (inactive). Also, the values for the normalised cell number in [10] (setting [15]) and in assay [10] (setting [16]) were 1.11 and 1.31, respectively. Also, the z-score in assay [12] (setting [17]) was -0.48 (inactive) and 1.38 (inactive) and -0.0841 (inactive); in assay [12] (setting [18]), 0.0141 and 0.8 and 0.442. Moreover, the remaining NAD in [13] is 10 nM (inactive). Further, the log fold change Tl+ flux was 0.00482 (inactive) in the assay with F380Y; -0.0255 (inactive) with F380Y/beta1; -0.0689 (inactive) in the assay with F380Y/beta2Delta; -0.0639 (inactive) in the assay with F380Y/beta4; 0.00177 (inactive) in [14]; 0.0204 (inactive) in the assay on R275C.
